Measurements: PubChem BioAssay AID720690 (Broad Institute, 2013)
Potency and affinity values are given separately. Activity calls are given as the source filed them.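 How the source made its calls: active means every repeat run showing a signal drop whose fitted half-maximal concentration is at most twice the top tested concentration; inconclusive means repeat runs disagree, or flat partial drop, or poor fit; inactive means the rest.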

assay: HEK293T cytotoxicity, dose response, cytotoxicity control for miR-122 modulator project, cell-based, activator set, cherry-pick (AID 720690); settings: HEK293T viability, CellTiter-Glo luminescence, 48 h; series mostly up to 26 µM; activity change, negative = cytotoxicity: at the top concentration;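 further: 0% = neutral control wells and -100% = MG132 cytotoxic control wells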

SMILES	activity change, negative = cytotoxicity
C/C=C/c1ccc([C@@H]2[C@@H](CNC(=O)c3ccncc3)N(C(=O)CC)[C@H]2CO)cc1	-12.1% (inactive)
COCC(=O)NC[C@H]1[C@@H](c2ccc(C3=CCCC3)cc2)[C@H](CO)N1C(=O)C1CC1	-9.54% (inactive)
CNC(=O)C[C@H]1CC[C@@H]2[C@H](COc3ccc(NC(=O)C(C)C)cc3C(=O)N2C)O1	-17.7% [at 23.5 µM] (inactive)
CO[C@H]1CN(C)C(=O)c2cc(NC(=O)C3CC3)ccc2OC[C@H](C)N(CCc2ccccc2)C[C@H]1C	-3.16% (inactive)
CCNC(=O)C[C@H]1CC[C@@H]2[C@H](COc3ccc(NC(=O)Nc4cccc(OC)c4)cc3C(=O)N2C)O1	2.23% (inactive)
O=C(NC[C@H]1[C@@H](c2ccccc2)[C@@H](CO)N1CC1CCCC1)c1ccncc1	-12.6% (inactive)
Fc1ccc(CN2CCN(c3ncnc4scc(-c5ccc(F)cc5)c34)CC2)cc1	1.05% (inactive)
CN1C(=O)c2cc(NC(=O)c3cccc(F)c3)ccc2OC[C@H]2O[C@@H](CC(=O)O)CC[C@H]21	8.84% (inactive)
CC(C)NC(=O)N1[C@H](CO)[C@@H](c2ccccc2)[C@@H]1CN(C)C(=O)c1cccnc1	-0.275% (inactive)
CC(C)Oc1ccc(CNCCC2(C(C)C)CCOC(C)(C)C2)cc1 (stereo not given)	12% (inactive)
COc1cccc(C(=O)Nc2ccc3c(c2)C(=O)N(C)[C@H]2CC[C@H](CC(=O)NCc4ccc(F)cc4)O[C@@H]2CO3)c1	5.32% (inactive)
CCNC(=O)C[C@H]1CC[C@@H]2[C@H](COc3ccc(NC(=O)c4cccs4)cc3C(=O)N2C)O1	3.03% (inactive)
CCCNC(=O)N1C[C@@H]2[C@H](c3ccccc31)[C@@H](CO)N2Cc1cc(F)ccc1F	-7.29% [at 23.5 µM] (inactive)
COC(=O)C[C@H]1CC[C@@H]2[C@H](COc3ccc(NC(=O)c4cccs4)cc3C(=O)N2C)O1	-2.48% (inactive)
CO[C@@H]1CN(C)C(=O)c2ccc(NC(=O)Nc3ccc(C(F)(F)F)cc3)cc2OC[C@H](C)NC[C@H]1C	-12.8% (inactive)
CNC(=O)C[C@H]1CC[C@@H]2[C@H](COc3ccc(NC(=O)Nc4ccc(F)c(F)c4)cc3C(=O)N2C)O1	3.16% (inactive)
C[C@@H]1CN([C@@H](C)CO)C(=O)c2cccc(NS(C)(=O)=O)c2O[C@H]1CN(C)S(=O)(=O)c1ccc(Cl)cc1	-12.3% (inactive)
C[C@@H]1CN([C@H](C)CO)C(=O)c2cc(-c3cncnc3)cnc2O[C@H]1CN(C)Cc1ccc(Oc2ccccc2)cc1	-18.9% (inactive)
CN1C(=O)c2cc(NC(=O)c3cccs3)ccc2OC[C@H]2O[C@H](CC(=O)NCCN3CCCCC3)CC[C@@H]21	4.88% (inactive)
CN1C(=O)c2cc(NS(=O)(=O)c3ccc(Cl)cc3)ccc2OC[C@H]2O[C@H](CC(=O)N3CCc4ccccc4C3)CC[C@@H]21	-15.6% (inactive)
Cc1oc(-c2ccc(Cl)cc2)nc1CN1CCCC(C(=O)NCc2ccco2)C1 (stereo not given)	-7.14% (inactive)
C[C@@H]1CN([C@H](C)CO)S(=O)(=O)c2ccc(C3=CCCCC3)cc2O[C@@H]1CN(C)C(=O)Nc1ccc2c(c1)OCO2	-32.2% (inactive)
CCCC(=O)Nc1ccc2c(c1)C(=O)N(C)[C@@H]1CC[C@H](CC(=O)NCCN3CCCCC3)O[C@H]1CO2	-17.2% (inactive)
CCN(C[C@@H]1N[C@H](CO)[C@H]1c1ccc(-c2ccc(F)cc2)cc1)C(=O)COC	-27.5% [at 23.5 µM] (inactive)
CN1C(=O)c2cc(NC(=O)c3cccs3)ccc2OC[C@H]2O[C@@H](CC(=O)N3CCCCC3)CC[C@H]21	-11% (inactive)
